The list shows a part of the results. Unmarked numbers belong to inactive results. Calls of active or inactive are those of the source. Rule as the data show it, unless noted: active = activation above about 24%; inactive = the rest.
target: Peroxisome proliferator-activated receptor gamma (Homo sapiens) + Nuclear receptor coactivator 3 (Homo sapiens) (UniProt P37231+Q9Y6Q9); assay: agonists promoting SRC-3 binding to PPARgamma – biochemical, confirmation (AID 1301); settings: biochemical PPARgamma-SRC-3 coactivator recruitment, agonist mode; at 8 µM; hits give high values;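 also: 0% = vehicle wells and 100% = reference agonist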
Sequence (P37231 whole entry, looked up): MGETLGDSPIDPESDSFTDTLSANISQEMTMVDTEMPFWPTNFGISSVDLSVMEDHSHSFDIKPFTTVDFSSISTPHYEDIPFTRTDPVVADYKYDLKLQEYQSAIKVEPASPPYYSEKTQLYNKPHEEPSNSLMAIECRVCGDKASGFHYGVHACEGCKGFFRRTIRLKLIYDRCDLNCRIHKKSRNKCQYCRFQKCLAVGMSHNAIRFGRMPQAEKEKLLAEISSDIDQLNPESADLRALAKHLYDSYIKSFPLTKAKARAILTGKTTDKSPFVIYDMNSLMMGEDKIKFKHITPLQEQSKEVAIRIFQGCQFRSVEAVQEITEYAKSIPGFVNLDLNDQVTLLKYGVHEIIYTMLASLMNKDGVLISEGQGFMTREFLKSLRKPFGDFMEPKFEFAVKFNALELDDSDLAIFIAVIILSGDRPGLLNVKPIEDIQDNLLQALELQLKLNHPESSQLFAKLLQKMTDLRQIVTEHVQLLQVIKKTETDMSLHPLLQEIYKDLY
Sequence (Q9Y6Q9 whole entry, looked up): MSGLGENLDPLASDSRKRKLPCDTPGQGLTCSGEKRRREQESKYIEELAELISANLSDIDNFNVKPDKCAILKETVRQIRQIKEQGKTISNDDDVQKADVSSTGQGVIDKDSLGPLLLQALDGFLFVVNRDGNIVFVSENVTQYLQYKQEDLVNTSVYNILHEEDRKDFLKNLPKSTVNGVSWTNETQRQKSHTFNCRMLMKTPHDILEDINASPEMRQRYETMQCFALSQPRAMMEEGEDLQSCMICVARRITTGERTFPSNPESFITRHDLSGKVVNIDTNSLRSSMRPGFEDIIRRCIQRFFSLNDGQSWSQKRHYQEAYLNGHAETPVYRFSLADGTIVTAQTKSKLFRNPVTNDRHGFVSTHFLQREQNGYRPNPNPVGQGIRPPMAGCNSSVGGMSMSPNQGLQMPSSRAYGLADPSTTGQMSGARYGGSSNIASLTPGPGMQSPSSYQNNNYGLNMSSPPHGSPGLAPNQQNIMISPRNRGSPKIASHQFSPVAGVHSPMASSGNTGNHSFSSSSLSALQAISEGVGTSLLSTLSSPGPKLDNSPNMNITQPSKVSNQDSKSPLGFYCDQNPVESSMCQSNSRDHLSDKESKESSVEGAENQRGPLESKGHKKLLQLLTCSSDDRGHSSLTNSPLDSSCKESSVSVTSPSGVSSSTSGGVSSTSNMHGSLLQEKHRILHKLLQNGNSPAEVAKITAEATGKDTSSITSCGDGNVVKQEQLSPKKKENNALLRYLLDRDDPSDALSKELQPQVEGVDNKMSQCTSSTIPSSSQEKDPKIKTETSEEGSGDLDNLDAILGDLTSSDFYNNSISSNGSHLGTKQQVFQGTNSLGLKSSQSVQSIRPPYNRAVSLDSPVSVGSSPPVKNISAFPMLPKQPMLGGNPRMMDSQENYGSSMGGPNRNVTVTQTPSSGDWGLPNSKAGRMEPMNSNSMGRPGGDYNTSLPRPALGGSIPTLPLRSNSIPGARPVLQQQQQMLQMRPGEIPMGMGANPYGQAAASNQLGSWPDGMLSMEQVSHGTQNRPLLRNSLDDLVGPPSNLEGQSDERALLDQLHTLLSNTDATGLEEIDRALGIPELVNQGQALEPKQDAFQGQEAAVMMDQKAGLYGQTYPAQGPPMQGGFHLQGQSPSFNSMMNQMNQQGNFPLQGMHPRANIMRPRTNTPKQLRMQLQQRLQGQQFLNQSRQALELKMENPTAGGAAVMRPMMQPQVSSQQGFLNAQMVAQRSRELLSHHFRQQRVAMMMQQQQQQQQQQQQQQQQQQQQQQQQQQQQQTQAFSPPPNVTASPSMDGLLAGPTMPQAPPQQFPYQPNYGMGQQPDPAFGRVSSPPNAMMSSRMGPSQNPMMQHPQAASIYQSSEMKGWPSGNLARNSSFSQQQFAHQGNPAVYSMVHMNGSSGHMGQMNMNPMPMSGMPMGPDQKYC

Row | Compound | activation
1 | CC(=O)c1sc2nc(SCC(=O)N3CCCCC3)[nH]c(=O)c2c1C | 18.3%
2 | Cn1c(=O)cc(SCC(=O)N2CCCC2)c2cc(Cl)ccc21 | 42% (active)
3 | OCC1(CCc2ccccc2)CCN(Cc2ccc3nsnc3c2)CC1 | 22.9%
4 | COC(=O)Cn1cc(C(=O)c2cccs2)c2ccccc21 | 0.74%
5 | CCN(/N=C/c1ccc(N(C)C)cc1)c1nc2ccccc2[nH]1 | 6.08%
6 | Cc1cc(C)c2cc(CN(Cc3cccs3)Cc3nnnn3CC3CCCO3)c(=O)[nH]c2c1 (centres undefined) | 15%
7 | Cc1ccc(OCC(=O)Nc2ccc(-c3nc4ncccc4o3)cc2)cc1 | 5.41%
8 | CC(=O)n1c(C=Nc2ccccc2)c(O)c2ccccc21 | 5.23%
9 | COc1ccc2c(Cl)c(-c3nnco3)sc2c1 | 13.6%
10 | Fc1ccc(COc2cccc(-c3n[nH]c(=S)o3)c2)cc1 | 34% (active)
11 | Cc1ccccc1-c1n[nH]c(=S)n1/N=C/c1ccc(-c2ccccc2Br)o1 | 22.5%
12 | O=C(CSc1c2c(nc3ccc(Cl)cc13)CCCC2)NCc1ccco1 | 14.4%
13 | Cc1cc(N2C(=O)C(=O)/C(=C(/O)c3ccc(Cl)cc3)C2c2cccc(Br)c2)no1 (centres undefined) | 14%

target: Sphingosine 1-phosphate receptor 4 (Homo sapiens) (UniProt O95977); assay: blockers of human S1P4 signalling – cell-based, confirmation (AID 1524; in the data active = inhibition above about 30%); settings: S1P4-expressing cell line, antagonist mode, reporter read-out; at 4.98 µM; hits give high values
Sequence (O95977 whole entry, looked up): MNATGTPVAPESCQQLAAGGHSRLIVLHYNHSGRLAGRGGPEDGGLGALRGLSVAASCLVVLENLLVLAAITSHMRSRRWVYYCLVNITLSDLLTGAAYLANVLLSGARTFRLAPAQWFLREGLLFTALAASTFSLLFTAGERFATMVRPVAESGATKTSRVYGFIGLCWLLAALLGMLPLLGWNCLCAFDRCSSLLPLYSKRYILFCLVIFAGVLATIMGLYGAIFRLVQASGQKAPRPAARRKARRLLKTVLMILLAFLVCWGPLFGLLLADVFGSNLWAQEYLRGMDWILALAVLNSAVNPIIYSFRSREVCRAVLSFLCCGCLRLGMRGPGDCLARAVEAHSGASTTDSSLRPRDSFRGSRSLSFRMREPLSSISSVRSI

Row | Compound | inhibition
14 | C[C@@H](NC(=O)OC(C)(C)C)c1nnc(S(=O)(=O)Cc2ccccc2)o1 | 83.4% (active)
15 | CCOC(=O)/C=C/C(=O)OCC(=O)NC(c1ccccc1)c1ccccc1 | 63% (active)
16 | CNc1ccc(SC#N)cc1 | 8.17%
17 | O=C(NC(Nc1nc2ccc([N+](=O)[O-])cc2s1)(C(F)(F)F)C(F)(F)F)c1ccccc1 | 64.5% (active)
18 | Cc1cc(C)nc(S/C=C/C(=O)c2ccccc2)n1 | 97.1% (active)
19 | Cc1cc2oc(C(=O)Nc3c(C)n(C)n(-c4ccccc4)c3=O)c(C)c2cc1Cl | 63.1% (active)
20 | O=C(CC(O)(C(F)(F)F)C(F)(F)F)Nc1ccc(Cl)c(Cl)c1 | 37.4% (active)
21 | COc1ccc(-c2csc(NC3OC(=O)c4ccccc43)n2)cc1 (centres undefined) | 19.3%
22 | O=C(/C=C/c1ccc(Cl)cc1Cl)c1cccnc1 | 43.4% (active)
23 | CC(C)c1ccc(N2CCN(C(=O)c3ccccc3NC(=O)/C=C(\C(=O)O)c3ccccc3)CC2)cc1 | 102% (active)
24 | Nc1nonc1-c1nc2ccccc2n1Cc1ccc(F)cc1 | 35.7% (active)

— PubChem BioAssay
